Out of some 5,500 compounds screened, about 2,000 (36%) were called active. Another 18% or so got no clear call; they are omitted. Cut-off read from the data, not from the text of the source: active = normalized growth mostly below about 0.91 (no sharp cut-off); inconclusive = no clear call, values can overlap the other calls; inactive = mostly above about 0.92. Some of the results follow.
Test: chemical genetic growth profiling, strain panel (AID 1159580);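 note: tested at 20 µM; growth read once vehicle control cultures reached saturation at 30 °C; 1 = growth at the plate median or of vehicle wells; lower values mean less growth of the strain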
Conditions: growth OD

Measured: normalized growth

CC1C[C@H]2CC(=O)[C@H]3CCCN4CCC[C@H]2[C@]34C1 (stereo partly specified)
inactive: S. cerevisiae deletion strains, locus YAL021C, strain ccr4, active compounds read low 1.01 | S. cerevisiae deletion strains, locus YAL026C, strain drs2, active compounds read low 1.01 | S. cerevisiae deletion strains, locus YAL030W, strain snc1, active compounds read low 1 | S. cerevisiae deletion strains, locus YBL061C, strain skt5, active compounds read low 1.01 | S. cerevisiae deletion strains, locus YBR009C, strain hhf1, active compounds read low 1 | S. cerevisiae deletion strains, locus YBR021W, strain FUR4, active compounds read low 0.996 | S. cerevisiae deletion strains, locus YBR023C, strain chs3, active compounds read low 1.02 | S. cerevisiae deletion strains, locus YBR171W, strain sec66, active compounds read low 0.996 | S. cerevisiae deletion strains, locus YBR229C, strain ROT2, active compounds read low 1 | S. cerevisiae deletion strains, locus YBR231C, strain swc5, active compounds read low 0.993 | S. cerevisiae deletion strains, locus YBR279W, strain paf1, active compounds read low 1.02 | S. cerevisiae deletion strains, locus YCL011C, strain gbp2, active compounds read low 1.02 | S. cerevisiae deletion strains, locus YCL016C, strain dcc1, active compounds read low 1.02 | S. cerevisiae deletion strains, locus YCL029C, strain bik1, active compounds read low 1.02 | S. cerevisiae deletion strains, locus YCL061C, strain MRC1, active compounds read low 1.01 | S. cerevisiae deletion strains, locus YCL069W, strain vba3, active compounds read low 1.01 | S. cerevisiae deletion strains, locus YCR088W, strain abp1, active compounds read low 1.01 | S. cerevisiae deletion strains, locus YDL005C, strain med2, active compounds read low 1.01 | S. cerevisiae deletion strains, locus YDL035C, strain GPR1, active compounds read low 1.03 | S. cerevisiae deletion strains, locus YDL040C, strain nat1, active compounds read low 1.01 | S. cerevisiae deletion strains, locus YDL074C, strain BRE1, active compounds read low 1.03 | S. cerevisiae deletion strains, locus YDL101C, strain DUN1, active compounds read low 1.02 | S. cerevisiae deletion strains, locus YDL134C, strain PPH21, active compounds read low 1.01 | S. cerevisiae deletion strains, locus YDL185W, strain tfp1, active compounds read low 1.02 | S. cerevisiae deletion strains, locus YDL192W, strain arf1, active compounds read low 1.02 | S. cerevisiae deletion strains, locus YDR001C, strain nth1, active compounds read low 1.01 | S. cerevisiae deletion strains, locus YDR069C, strain doa4, active compounds read low 1.02 | S. cerevisiae deletion strains, locus YDR101C, strain arx1, active compounds read low 1.03 | S. cerevisiae deletion strains, locus YDR137W, strain rgp1, active compounds read low 1.03 | S. cerevisiae deletion strains, locus YDR150W, strain NUM1, active compounds read low 1 | S. cerevisiae deletion strains, locus YDR159W, strain sac3, active compounds read low 1 | S. cerevisiae deletion strains, locus YDR162C, strain NBP2, active compounds read low 1.03 | S. cerevisiae deletion strains, locus YDR195W, strain ref2 0.993 | S. cerevisiae deletion strains, locus YDR297W, strain sur2, active compounds read low 1 | S. cerevisiae deletion strains, locus YDR318W, strain mcm21, active compounds read low 1.02 | S. cerevisiae deletion strains, locus YDR334W, strain swr1, active compounds read low 1 | S. cerevisiae deletion strains, locus YDR335W, strain msn5, active compounds read low 1.01 | S. cerevisiae deletion strains, locus YDR388W, active compounds read low 1.01 | S. cerevisiae deletion strains, locus YDR392W, strain spt3, active compounds read low 0.954 | S. cerevisiae deletion strains, locus YDR502C, strain sam2, active compounds read low 1.01 | S. cerevisiae deletion strains, locus YEL003W, strain gim4, active compounds read low 1.01 | S. cerevisiae deletion strains, locus YEL037C, strain rad23, active compounds read low 1.01 | S. cerevisiae deletion strains, locus YEL061C, strain CIN8 (second series), active compounds read low 1.01 | S. cerevisiae deletion strains, locus YEL061C, strain CIN8, active compounds read low 1.01 | S. cerevisiae deletion strains, locus YER015W, strain faa2, active compounds read low 1.02 | S. cerevisiae deletion strains, locus YER016W, strain bim1, active compounds read low 1.01 | S. cerevisiae deletion strains, locus YER110C, active compounds read low 1.02 | S. cerevisiae deletion strains, locus YER111C, strain swi4, active compounds read low 1 | S. cerevisiae deletion strains, locus YER155C, strain BEM2 (second series), active compounds read low 1.04 | S. cerevisiae deletion strains, locus YER155C, strain BEM2, active compounds read low 0.989 | S. cerevisiae deletion strains, locus YER167W, strain BCK2, active compounds read low 1.01 | S. cerevisiae deletion strains, locus YFR010W, strain ubp6, active compounds read low 1.01 | S. cerevisiae deletion strains, locus YGL078C, strain dbp3, active compounds read low 1.01 | S. cerevisiae deletion strains, locus YGL086W, strain mad1, active compounds read low 1.02 | S. cerevisiae deletion strains, locus YGL167C, strain pmr1, active compounds read low 1.01 | S. cerevisiae deletion strains, locus YGL173C, strain kem1, active compounds read low 1.01 | S. cerevisiae deletion strains, locus YGL227W, strain vid30, active compounds read low 1.01 | S. cerevisiae deletion strains, locus YGL240W, strain doc1, active compounds read low 0.996 | S. cerevisiae deletion strains, locus YGL248W, strain PDE1, active compounds read low 1.01 | S. cerevisiae deletion strains, locus YGL253W, strain hxk2, active compounds read low 1 | S. cerevisiae deletion strains, locus YGR135W, strain pre9, active compounds read low 1.01 | S. cerevisiae deletion strains, locus YGR252W, strain gcn5, active compounds read low 0.999 | S. cerevisiae deletion strains, locus YHR013C, strain ard1, active compounds read low 1.02 | S. cerevisiae deletion strains, locus YHR027C, strain rpn1, active compounds read low 1 | S. cerevisiae deletion strains, locus YHR030C, strain SLT2, active compounds read low 1 | S. cerevisiae deletion strains, locus YHR079C, strain IRE1 (second series), active compounds read low 1.01 | S. cerevisiae deletion strains, locus YHR094C, strain hxt1, active compounds read low 1.02 | S. cerevisiae deletion strains, locus YHR129C, strain ARP1, active compounds read low 1.01 | S. cerevisiae deletion strains, locus YHR142W, strain chs7, active compounds read low 1.02 | S. cerevisiae deletion strains, locus YHR200W, strain rpn10, active compounds read low 1.02 | S. cerevisiae deletion strains, locus YIL066C, strain RNR3, active compounds read low 1.01 | S. cerevisiae deletion strains, locus YIL073C, strain SPO22, active compounds read low 1.06 | S. cerevisiae deletion strains, locus YIL125W, strain kgd1, active compounds read low 1.02 | S. cerevisiae deletion strains, locus YIR030C, strain dcg1, active compounds read low 1.02 | S. cerevisiae deletion strains, locus YJL092W, strain hpr5, active compounds read low 1.01 | S. cerevisiae deletion strains, locus YJL095W, strain BCK1 (second series), active compounds read low 1.01 | S. cerevisiae deletion strains, locus YJL095W, strain BCK1, active compounds read low 1.04 | S. cerevisiae deletion strains, locus YJL115W, strain asf1, active compounds read low 1.01 | S. cerevisiae deletion strains, locus YJL129C, strain trk1, active compounds read low 1.02 | S. cerevisiae deletion strains, locus YJL134W, strain LCB3, active compounds read low 0.994 | S. cerevisiae deletion strains, locus YJL154C, strain vps35, active compounds read low 1.02 | S. cerevisiae deletion strains, locus YJL164C, strain tpk1, active compounds read low 1.01 | S. cerevisiae deletion strains, locus YJL166W, strain qcr8, active compounds read low 1.01 | S. cerevisiae deletion strains, locus YJL168C, strain set2, active compounds read low 1.01 | S. cerevisiae deletion strains, locus YJL187C, strain SWE1 (second series), active compounds read low 1.03 | S. cerevisiae deletion strains, locus YJL187C, strain SWE1, active compounds read low 1 | S. cerevisiae deletion strains, locus YJR043C, strain POL32, active compounds read low 1 | S. cerevisiae deletion strains, locus YKL009W, strain mrt4, active compounds read low 1.03 | S. cerevisiae deletion strains, locus YKL068W, active compounds read low 1.01 | S. cerevisiae deletion strains, locus YKL085W, strain MDH1 (second series), active compounds read low 1 | S. cerevisiae deletion strains, locus YKL085W, strain MDH1, active compounds read low 1 | S. cerevisiae deletion strains, locus YKL160W, strain elf1, active compounds read low 1.02 | S. cerevisiae deletion strains, locus YKL190W, strain CNB1, active compounds read low 0.989 | S. cerevisiae deletion strains, locus YKR001C, strain vps1, active compounds read low 1.02 | S. cerevisiae deletion strains, locus YKR026C, strain gcn3, active compounds read low 1.01 | S. cerevisiae deletion strains, locus YKR091W, strain srl3, active compounds read low 1.02 | S. cerevisiae deletion strains, locus YLL001W, strain dnm1, active compounds read low 1.01 | S. cerevisiae deletion strains, locus YLL026W, active compounds read low 1 | S. cerevisiae deletion strains, locus YLL041C, strain sdh2, active compounds read low 1.01 | S. cerevisiae deletion strains, locus YLR027C, strain aat2, active compounds read low 1.01 | S. cerevisiae deletion strains, locus YLR039C, strain RIC1, active compounds read low 1.04 | S. cerevisiae deletion strains, locus YLR058C, strain SHM2, active compounds read low 1.02 | S. cerevisiae deletion strains, locus YLR102C, strain apc9, active compounds read low 1.02 | S. cerevisiae deletion strains, locus YLR221C, strain rsa3, active compounds read low 1.02 | S. cerevisiae deletion strains, locus YLR258W, strain gsy2, active compounds read low 1.03 | S. cerevisiae deletion strains, locus YLR262C, strain YPT6 (second series), active compounds read low 1.01 | S. cerevisiae deletion strains, locus YLR262C, strain YPT6, active compounds read low 1.12 | S. cerevisiae deletion strains, locus YLR268W, strain sec22, active compounds read low 1.04 | S. cerevisiae deletion strains, locus YLR320W, strain mms22, active compounds read low 1.02 | S. cerevisiae deletion strains, locus YLR330W, strain CHS5, active compounds read low 1 | S. cerevisiae deletion strains, locus YLR342W, strain FKS1 (second series), active compounds read low 0.993 | S. cerevisiae deletion strains, locus YLR342W, strain FKS1, active compounds read low 1.02 | S. cerevisiae deletion strains, locus YLR357W, strain rsc2, active compounds read low 0.995 | S. cerevisiae deletion strains, locus YLR370C, strain arc18, active compounds read low 1.02 | S. cerevisiae deletion strains, locus YLR371W, strain rom2, active compounds read low 1.02 | S. cerevisiae deletion strains, locus YLR384C, strain iki3, active compounds read low 1.02 | S. cerevisiae deletion strains, locus YLR418C, strain cdc73, active compounds read low 1.02 | S. cerevisiae deletion strains, locus YML016C, strain PPZ1, active compounds read low 1.01 | S. cerevisiae deletion strains, locus YML032C, strain rad52, active compounds read low 1.01 | S. cerevisiae deletion strains, locus YML120C, strain ndi1, active compounds read low 1.01 | S. cerevisiae deletion strains, locus YML124C, strain tub3, active compounds read low 1.01 | S. cerevisiae deletion strains, locus YMR058W, strain fet3, active compounds read low 1.01 | S. cerevisiae deletion strains, locus YMR078C, strain ctf18, active compounds read low 1.03 | S. cerevisiae deletion strains, locus YMR125W, strain sto1, active compounds read low 1.01 | S. cerevisiae deletion strains, locus YMR129W, active compounds read low 1.01 | S. cerevisiae deletion strains, locus YMR205C, strain PFK2, active compounds read low 1.02 | S. cerevisiae deletion strains, locus YMR223W, strain ubp8, active compounds read low 1.02 | S. cerevisiae deletion strains, locus YMR231W, strain pep5, active compounds read low 1 | S. cerevisiae deletion strains, locus YMR307W, strain GAS1, active compounds read low 1.01 | S. cerevisiae deletion strains, locus YNL067W, strain RPL9B, active compounds read low 1.03 | S. cerevisiae deletion strains, locus YNL071W, strain lat1, active compounds read low 1.02 | S. cerevisiae deletion strains, locus YNL128W, strain TEP1, active compounds read low 1.03 | S. cerevisiae deletion strains, locus YNL153C, strain GIM3, active compounds read low 1.01 | S. cerevisiae deletion strains, locus YNL209W, strain ssb2, active compounds read low 1.01 | S. cerevisiae deletion strains, locus YNL233W, strain BNI4, active compounds read low 1.03 | S. cerevisiae deletion strains, locus YNL248C, strain rpa49, active compounds read low 0.998 | S. cerevisiae deletion strains, locus YNL250W, strain rad50, active compounds read low 1.05 | S. cerevisiae deletion strains, locus YNL271C, strain bni1, active compounds read low 1.03 | S. cerevisiae deletion strains, locus YNL298W, strain CLA4, active compounds read low 1.01 | S. cerevisiae deletion strains, locus YNL307C, strain MCK1, active compounds read low 1.04 | S. cerevisiae deletion strains, locus YNL322C, strain KRE1 (second series), active compounds read low 1 | S. cerevisiae deletion strains, locus YNL322C, strain KRE1, active compounds read low 1 | S. cerevisiae deletion strains, locus YNR049C, strain mso1, active compounds read low 1.03 | S. cerevisiae deletion strains, locus YNR052C, strain pop2, active compounds read low 1.02 | S. cerevisiae deletion strains, locus YOL012C, strain htz1 1.55 | S. cerevisiae deletion strains, locus YOL147C, strain pex11, active compounds read low 1.02 | S. cerevisiae deletion strains, locus YOR001W, strain rrp6, active compounds read low 1.02 | S. cerevisiae deletion strains, locus YOR061W, strain CKA2, active compounds read low 1.01 | S. cerevisiae deletion strains, locus YOR069W, strain VPS5, active compounds read low 1.01 | S. cerevisiae deletion strains, locus YOR070C, strain gyp1, active compounds read low 1.03 | S. cerevisiae deletion strains, locus YOR080W, strain dia2, active compounds read low 1 | S. cerevisiae deletion strains, locus YOR083W, strain WHI5, active compounds read low 1.02 | S. cerevisiae deletion strains, locus YOR106W, strain vam3, active compounds read low 1.02 | S. cerevisiae deletion strains, locus YOR136W, strain idh2, active compounds read low 1.03 | S. cerevisiae deletion strains, locus YOR144C, strain elg1, active compounds read low 1 | S. cerevisiae deletion strains, locus YOR184W, strain ser1, active compounds read low 1.01 | S. cerevisiae deletion strains, locus YOR265W, strain rbl2, active compounds read low 1 | S. cerevisiae deletion strains, locus YOR270C, strain vph1, active compounds read low 1.05 | S. cerevisiae deletion strains, locus YOR290C, strain snf2, active compounds read low 1.01 | S. cerevisiae deletion strains, locus YOR316C, strain cot1, active compounds read low 1.02 | S. cerevisiae deletion strains, locus YPL051W, strain arl3, active compounds read low 1 | S. cerevisiae deletion strains, locus YPL055C, strain LGE1, active compounds read low 1.03 | S. cerevisiae deletion strains, locus YPL078C, strain atp4, active compounds read low 1.01 | S. cerevisiae deletion strains, locus YPL106C, strain sse1, active compounds read low 0.997 | S. cerevisiae deletion strains, locus YPL240C, strain hsp82, active compounds read low 0.998 | S. cerevisiae deletion strains, locus YPR119W, strain clb2, active compounds read low 1.02 | S. cerevisiae deletion strains, locus YPR141C, strain kar3, active compounds read low 1.02 | S. cerevisiae deletion strains, locus YPR163C, strain tif3, active compounds read low 1.02 | S. cerevisiae deletion strains, locus YPR167C, strain met16, active compounds read low 1.02 | S. cerevisiae deletion strains, strain wtn01, active compounds read low 1.02 | S. cerevisiae strains, strain wild type, active compounds read low 1.01

Reference: PubChem BioAssay AID1159580 (chemical genetic matrix, 2015)
